Several values for one entry are separate records, joined by “and”; a condition that tells them apart may be missing. Equal entries are not always repeated. Results filed as inconclusive are left out. Entries that show only a call come without a potency. Values without a mark were called inactive. Activity calls are given as the source filed them. Calls follow the shape of the dose curve; as a rule, active = well fitted cell-killing curve with a large enough effect; inconclusive = small, poorly fitted or top-dose-only effect, or effect the other way; inactive = no such curve, though single readings can be large or run the other way.
Assays:
[1] = Viability qHTS for spleen associated tyrosine kinase inhibitor (SYKi) naive MV4-11 cells (AID 1963823); also: nearly all actives have a fitted effect of over 40% in size
Procedure, shortened: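 Cells: MV4-11, SYK inhibitor naive, 500 per well. Treatment: library compounds, 72 hr, 37 C, 5% CO2. Read-out: CellTiter-Glo luminescence after 10 min RT.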

[2] = Viability qHTS for spleen associated tyrosine kinase inhibitor (SYKi) drug resistant MV4-11 cells (AID 1963824); also: nearly all actives have a fitted effect of over 35% in size
Procedure, shortened: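 CellTiter-Glo luminescence, read 10 min after reagent addition, reports viability after a 72 hr compound exposure. Cells are an MV4-11 line made resistant to SYK inhibition, seeded at 500 per well onto compound-containing plates.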
Potency is read from the fitted curve at half-maximal effect.

**Q.** For CCOC(=O)C(CCc1ccccc1)NC1CSC(c2cccs2)CN(CC(=O)O)C1=O (stereo unspecified), which Potency [1] is on record?
**A.** The Potency was 25.9 µM (active).

**Q.** And the Potency [2]?
**A.** Its Potency is 6.51 µM (active).

**Q.** Which results are given for CCN(CCCOc1ccc2c(Nc3cc(CC(=O)Nc4cccc(F)c4)[nH]n3)ncnc2c1)CCOP(=O)(O)O?
**A.** Potency [1]: 23.1 nM (active) and 186 nM (active); Potency [2]: 58 nM (active) and 372 nM (active)

**Q.** With CC(=O)O[C@@]1(C)[C@@H]2CC(=C(C)C)C(=O)C[C@@]2(C)CC[C@H]1OC(=O)C1(C)OC1C (stereo partly specified) as the compound, how does the Potency [1] read?
**A.** The Potency was “inactive”.

**Q.** What about the Potency [2] of the same compound?
**A.** The Potency was “inactive”.

**Q.** What does the source list for CC(CCC1(O)OC2CC3C4CCC5CC(O[C@@H]6O[C@H](CO)[C@@H](O)[C@H](O)[C@H]6O[C@@H]6OC[C@@H](O)[C@H](O)[C@H]6O)C(O)CC5(C)C4CCC3(C)C2C1C)CO[C@@H]1O[C@H](CO)[C@@H](O)[C@H](O)[C@H]1O (stereo partly specified)?
**A.** viability (% of control) [1]: 83.1% [at 9.25 µM]; viability, % of control [2]: 86.8% [at 9.25 µM]

**Q.** With C[C@@H]1CC[C@]2(C(=O)OC3OC(CO)C(O)C(O)C3O)CC[C@]3(C)C(=CCC4[C@@]5(C)CC[C@H](O)[C@](C)(C(=O)O)C5CC[C@]43C)C2[C@]1(C)O (stereo partly specified) as the compound, how does the Potency [1] read?
**A.** Its Potency is “inactive”.

**Q.** What about the Potency [2] of the same compound?
**A.** Its Potency is “inactive”.

**Q.** Which Potency [1] does the source give for COC(=O)C1=CO[C@@H](O[C@@H]2O[C@H](CO)[C@@H](O)[C@H](O)[C@H]2O)[C@@H]2[C@@H](C)[C@@H](OC(=O)/C=C/c3ccccc3)[C@@H](O)[C@H]12 here?
**A.** Its Potency is “inactive”.

**Q.** What about the Potency [2] of the same compound?
**A.** Its Potency is “inactive”.

**Q.** With O=C1NCCSc2c1sc1ccc(O)cc21 as the compound, how does the Potency [1] read?
**A.** The Potency was 2.59 µM (active).

**Q.** What about the Potency [2] of the same compound?
**A.** The Potency was 2.91 µM (active).

**Q.** Which Potency [1] does the source give for C=C1CC2C3(C)C(O)CC(=O)C(C)(C)C3C(OC(C)=O)C(OC(C)=O)C2(C)C2C(=O)OC(C)(C(=O)OC)C(=O)C12C (stereo unspecified) here?
**A.** Its Potency is “inactive”.

**Q.** And the Potency [2]?
**A.** Its Potency is “inactive”.

Reference: PubChem BioAssay (NCATS)
